Assay results: PubChem BioAssay (NCATS)
Results filed as inconclusive are left out. Where a call stands in place of a potency, no number is given. Activity calls are given as the source filed them. The call rests on the fitted dose curve; in most records, active means well fitted curve in the direction sought with a large enough effect; inconclusive means small, poorly fitted or top-dose-only effect, or another doubt; inactive means no such curve, though single readings can be large; an effect the other way counts as inactive or inconclusive.

Experiments:
OV90 = assay: Primary qHTS to identify gynecologic anti-cancer compounds using libraries of approved drugs and bioactive compounds (AID 1345084); settings: Gynecologic cancer cell panel viability, ATPlite luminescence, 48 h; series mostly up to 57.5 µM; further: nearly all actives have a fitted effect of over 55% in size
Outline: (§1)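 Measured: luminescence after ATPlite addition (15 min, RT). Exposure: 48 h, 37 C, 5% CO2.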

PA-1 = assay: as above; settings: Gynecologic cancer cell panel viability, ATPlite luminescence, 48 h; series mostly up to 57.5 µM
Outline: as §1

Tov-21-G = assay: as above; settings: Gynecologic cancer cell panel viability, ATPlite luminescence, 48 h; series mostly up to 57.5 µM
Outline: as §1

Tov112D = assay: as above; settings: Gynecologic cancer cell panel viability, ATPlite luminescence, 48 h; series mostly up to 57.5 µM
Outline: as §1

[1] = qHTS assay to identify inhibitors of the type 1 interferon - major histocompatibility complex class I in skeletal muscle: Counter screen cell viability and HiBit confirmation (AID 1347412); settings: iHSKM muscle cells + IFN-b, HiBiT or CellTiter-Glo, 24 h; further: nearly all actives have a fitted effect of over 60% in size
Outline: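 After 24 h with human IFN-beta (4 ng/ml) and compound titrations (top 46 uM final, 1:3, 12 points), HLA-B HiBit myoblasts were lysed for either Nano-Glo HiBiT luminescence or CellTiter Glo viability on paired plates.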
Potency means the concentration at half of the fitted maximal effect.

Structure (SMILES) | Potency (OV90) | Potency (PA-1) | Potency (Tov-21-G) | Potency (Tov112D) | Potency ([1]; HiBiT) | Potency ([1]; Viability) | activity change, negative = inhibition ([1]; Viability, at 45.9 µM (top of the series))
CCN1CCN(Cc2ccc(NC(=O)c3ccc(C)c(NC(=O)c4cncc(-c5cccs5)c4)c3)cc2C(F)(F)F)CC1 | 12.6 µM (active) | 1.58 µM (active) | 1.41 µM (active) | 3.55 µM (active) | 5.57 µM (active) | 12.5 µM (active) | 
CC(C)(C(=O)NCC(F)(F)C(F)(F)F)C(=O)NC1C(=O)Nc2ccccc2-c2ccccc21 (stereo unspecified) | inactive | inactive | inactive | inactive |  |  | 
Cc1ccc(NC(=O)Nc2cc(C(F)(F)F)ccc2F)cc1Nc1ccc2c(c1)NC(=O)/C2=C\c1ccc[nH]1 | inactive | inactive | inactive | inactive | 31.3 µM (active) |  | -28% (inactive)
CC1CCC2C(C(=O)O)=COC(O[C@@H]3O[C@H](CO)[C@@H](O)[C@H](O)[C@H]3O)C12 (stereo partly specified) | inactive | inactive | inactive | inactive |  |  | 
OC[C@H]1O[C@@H](Oc2ccccc2)[C@H](O)[C@@H](O)[C@@H]1O | inactive | inactive | inactive | inactive |  |  | 
OC[C@@]1(O)CO[C@@H](OC[C@H]2O[C@@H](Oc3c[nH]c4ccccc34)[C@H](O)[C@@H](O)[C@@H]2O)[C@@H]1O | inactive | inactive | inactive | inactive |  |  | 
Cc1c(C(=O)Nc2ccc(N3CC(C)OC(C)C3)nc2)cccc1-c1ccc(OC(F)(F)F)cc1 (stereo unspecified) | inactive | inactive | inactive | inactive |  |  | 
COC(=O)C1=C2Nc3ccccc3C23CCN2CCCC(C(C)O)(C1)C23 (stereo unspecified) | inactive | inactive | inactive | inactive |  |  | 
